Assay results from ChEMBL document CHEMBL1201862, “PubChem BioAssay data set” (2004).
Out of some 400,000 compounds screened, about 2,100 (0.53%) were called active. Inconclusive results (about 14%) are left out. The sample holds actives, similar compounds and a random draw of the others, so the mix is not that of the screen. How the calls were made is not given here.

What follows are compounds tested against Ataxin-2 (Homo sapiens) (UniProt Q99700) (assay: qHTS for Inhibitors of ATXN expression.).
Ataxin-2 (Homo sapiens), sequence (Q99700 whole entry): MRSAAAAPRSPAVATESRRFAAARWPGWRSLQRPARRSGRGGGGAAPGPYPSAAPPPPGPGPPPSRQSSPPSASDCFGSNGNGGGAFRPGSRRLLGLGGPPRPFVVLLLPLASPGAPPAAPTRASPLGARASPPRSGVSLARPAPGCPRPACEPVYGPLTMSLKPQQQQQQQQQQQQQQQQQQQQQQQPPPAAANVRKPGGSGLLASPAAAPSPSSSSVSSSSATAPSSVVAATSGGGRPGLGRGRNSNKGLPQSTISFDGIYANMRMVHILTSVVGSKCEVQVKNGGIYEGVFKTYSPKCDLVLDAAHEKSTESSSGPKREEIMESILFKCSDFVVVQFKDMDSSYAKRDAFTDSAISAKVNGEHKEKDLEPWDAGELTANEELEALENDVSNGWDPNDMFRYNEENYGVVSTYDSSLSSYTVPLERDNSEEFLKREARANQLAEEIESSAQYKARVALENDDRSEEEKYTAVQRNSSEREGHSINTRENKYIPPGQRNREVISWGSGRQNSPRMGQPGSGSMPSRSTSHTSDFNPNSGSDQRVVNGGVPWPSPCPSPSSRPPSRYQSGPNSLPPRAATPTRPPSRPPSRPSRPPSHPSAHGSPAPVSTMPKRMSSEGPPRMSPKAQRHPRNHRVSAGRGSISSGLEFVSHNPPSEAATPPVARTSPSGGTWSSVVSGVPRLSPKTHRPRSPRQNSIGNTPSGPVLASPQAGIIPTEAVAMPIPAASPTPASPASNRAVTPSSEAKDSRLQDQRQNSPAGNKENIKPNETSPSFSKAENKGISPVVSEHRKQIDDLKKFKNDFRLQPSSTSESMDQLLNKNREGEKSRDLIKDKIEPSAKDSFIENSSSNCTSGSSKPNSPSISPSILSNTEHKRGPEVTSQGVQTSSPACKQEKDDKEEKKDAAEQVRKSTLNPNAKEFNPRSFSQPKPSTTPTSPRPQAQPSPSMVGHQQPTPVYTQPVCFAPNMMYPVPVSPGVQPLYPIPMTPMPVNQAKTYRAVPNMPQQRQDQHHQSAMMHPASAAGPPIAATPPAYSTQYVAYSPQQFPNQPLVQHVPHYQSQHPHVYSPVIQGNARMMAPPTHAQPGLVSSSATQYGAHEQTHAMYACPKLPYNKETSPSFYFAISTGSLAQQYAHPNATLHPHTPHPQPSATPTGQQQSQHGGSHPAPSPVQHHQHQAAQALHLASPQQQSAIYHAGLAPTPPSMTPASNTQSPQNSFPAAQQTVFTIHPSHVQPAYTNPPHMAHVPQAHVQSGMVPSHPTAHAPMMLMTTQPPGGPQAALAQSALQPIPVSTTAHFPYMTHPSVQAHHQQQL
Assay type: functional
For `CC(=O)c1sc2nsc(SCCN3CCOCC3)c2c1N`, the Potency was “inactive”.
With `Cc1ccc(Cn2ncn(-c3ccccc3)c2=O)cc1` the Potency was “inactive”.
For `O=C(CSC1=NCCN1)NC(c1ccccc1)c1ccccc1`, the Potency was “inactive”.
`O=c1c2sccc2nc(SCc2cc(=O)n3cc(Cl)ccc3n2)n1Cc1ccccn1` was tested, and the Potency was “inactive”.
With `Cc1sc(N)c(C(=O)c2ccccc2)c1C` the Potency was “inactive”.
In the case of `O=[N+]([O-])c1ccc(COc2ncnc3ccccc23)cc1`, the Potency is reported as “inactive”.
With `Cc1cc(-c2cccs2)c2c(N)c(C(=O)c3ccc4c(c3)OCO4)sc2n1` the Potency was “inactive”.
In the case of `Cc1nc(N/N=C/c2ccc(Br)cc2)cc(N2CCOCC2)n1`, the Potency is reported as “inactive”.
In the case of `COc1cc(N)ccc1Nc1c2ccccc2nc2ccccc12`, the Potency is reported as “inactive”.
For `Cc1ccccc1N(CC(=O)NC(C)(C)C)C(=O)CCC(=O)Nc1nccs1`, the Potency was “inactive”.
In the case of `O=C(C=Cc1ccccn1)c1ccccc1O`, the Potency is reported as 39.8 µM (active).
With `O=C(Nc1ccc2c(c1)OCCO2)c1cccnc1Oc1ccc(Cl)cc1` the Potency was “inactive”.
In the case of `NC(=O)CC(NC(=O)c1ccc(Br)cc1)c1ccc(NCc2ccc(F)cc2)c([N+](=O)[O-])c1` (configuration not stated), the Potency is reported as 39.8 µM (active).
`CN(C)C(=O)c1cccc(-c2cccc(-c3nc(C(=O)NCc4ccccc4)cc4c3[C@@H](CCO)N([S+]([O-])C(C)(C)C)C4)c2)c1` (some centres not stated) was tested, and the Potency was 25.1 µM (active).
`N=C(NOC(=O)c1cnn(-c2ccccc2)c1C(F)(F)F)c1cc(C(F)(F)F)cc(C(F)(F)F)c1` was tested, and the Potency was “inactive”.
In the case of `CC(C)C(OC(=O)c1ccccc1)c1nccc2ccccc12` (configuration not stated), the Potency is reported as “inactive”.
In the case of `CCCN(CCC)CCCNC(=O)c1cc2c(=O)n(CC)c3ccccc3c2s1`, the Potency is reported as “inactive”.
With `COc1ccc2sc(-c3ccc(N(C)C)cc3)c(C#Cc3cncn3C)c2c1` the Potency was “inactive”.
For `COc1ccc(C/C(C)=N/NC(=S)Nc2ccccc2)cc1`, the Potency was 35.5 µM (active).
`O=C(Nc1nc2n(n1)C(c1ccc(F)cc1)C=C(c1ccccc1)N2)c1ccc(Cl)cc1` (configuration not stated) was tested, and the Potency was “inactive”.
For `CNc1ccc(N=Nc2cc[n+]([O-])cc2C)cc1C`, the Potency was 28.2 µM (active).
`COc1ccc(C2C=C(c3ccc(Cl)cc3)Nc3nc(NC(=O)CCC(=O)O)nn32)cc1` (configuration not stated) was tested, and the Potency was “inactive”.
In the case of `O=C(COC(=O)/C=C/c1ccc(S(=O)(=O)N2CCc3ccccc32)cc1)NC1CCS(=O)(=O)C1` (configuration not stated), the Potency is reported as “inactive”.
`CC(=O)C1CCC2C3CC=C4CC(SC(=N)N)CCC4(C)C3CCC12C` (configuration not stated) was tested, and the Potency was 37.7 µM (active).
`Cc1ccc(C(=O)N/C(=C/c2ccc(-c3ccc([N+](=O)[O-])cc3)o2)C(=O)NCCCN(C)C)cc1` was tested, and the Potency was “inactive”.
With `COc1ccc(OC)c(/C=C2\Oc3cc(OCC(=O)N4CC(O)C[C@H]4C(=O)O)ccc3C2=O)c1` (some centres not stated) the Potency was “inactive”.
`CC(=O)N(C1=C(Cl)C(=O)c2ccccc2C1=O)c1ccc(C(=O)O)cc1` was tested, and the Potency was “inactive”.
For `CN(C(=O)COC(=O)c1cc(-c2ccc(Cl)s2)nc2ccccc12)C1CCS(=O)(=O)C1` (configuration not stated), the Potency was “inactive”.
With `Cc1ccc(Nc2cc(C)nc3nc(Cc4ccc(Cl)cc4)nn23)cc1` the Potency was 22.4 µM (active).
For `c1ccc(N/N=C(\Cc2ncc[nH]2)c2ccccc2)cc1`, the Potency was “inactive”.
In the case of `C=CCNC(=O)C1CC(=O)N(c2ccc(OCC(=O)N3CCCC3)cc2)C1` (configuration not stated), the Potency is reported as “inactive”.
For `C[C@H](CO)N1C[C@H](C)[C@@H](CN(C)C(=O)Nc2ccc(C(F)(F)F)cc2)Oc2c(NC(=O)Nc3ccccc3)cccc2C1=O`, the Potency was 25.1 µM (active).
With `O=C(CCN1C(=O)/C(=C/c2ccc(F)cc2)SC1=S)Nc1cccnc1` the Potency was “inactive”.
In the case of `CCc1nnc(NC(=O)c2sc3nc4c(cc3c2N)CCCCC4)s1`, the Potency is reported as “inactive”.
With `CCCn1c(=O)c(C(=O)Nc2ccccc2C)c(O)c2ccccc21` the Potency was “inactive”.
For `COC(=O)c1cc(CN2CCN(c3ccccc3)CC2)ccc1O`, the Potency was “inactive”.
`O=C(COC(=O)c1cc(S(=O)(=O)N2CCCCC2)ccc1N1CCOCC1)c1ccccc1Cl` was tested, and the Potency was “inactive”.
For `Cc1c(O)ccc2c(CN3CCN(CCO)CC3)cc(=O)oc12`, the Potency was “inactive”.
For `COC(=O)c1cc2c(ccn2C)n1C`, the Potency was “inactive”.
In the case of `Brc1cccc(OCCN2CCc3ccccc3C2)c1`, the Potency is reported as “inactive”.
For `C#CCOCCOCCOCCNc1nc(N2CCN(C(=O)CCCCCCCCCCNC(=O)[C@@H](CCC(=O)O)n3cc(CCCCCN)nn3)CC2)nc(N2CCN(C(=O)CCCCCCCCCCNC(=O)[C@H](CCCCN)n3cc(C[C@@H](C)CC)nn3)CC2)n1`, the Potency was 31.6 µM (active).
With `COC(=O)c1cc(=O)n(CCc2ccccc2F)/c(=N/c2ccc(F)c(Cl)c2)s1` the Potency was 33.6 µM (active).
With `Cc1ccc(O)c(C(=O)CC(=O)c2ccccc2Cl)c1` the Potency was “inactive”.
`O=C(c1ccco1)N1CCN(c2c(O)nc3ccc(Cl)cc3c2-c2ccccc2)CC1` was tested, and the Potency was 28.2 µM (active).
For `COc1ccc2[nH]c(CN3CCN(CCC(C)C)C(CCO)C3)c(C)c2c1` (configuration not stated), the Potency was “inactive”.
For `Cc1nc2ccccc2c2oc(C(=O)N3CCC(N4CCCCC4)CC3)cc12`, the Potency was 5.62 µM (active).
With `Cc1ccc(Cc2cnc(NC(=O)/C(C#N)=C/c3ccc(-c4ccc([N+](=O)[O-])cc4)o3)s2)cc1` the Potency was 22.4 µM (active).
`O=C(NC1CCCc2ccccc21)c1ccccc1Cl` (configuration not stated) was tested, and the Potency was “inactive”.
In the case of `C=C1C(=O)[C@]23C[C@H]1CCC2[C@@]1(C)C(C[C@@H]3O)[C@](C)(C(=O)OC)CC[C@@H]1O` (some centres not stated), the Potency is reported as 35.5 µM (active).
With `Cc1cccc(C)c1NC(=O)NC1(C(=O)N2CCCCC2)CCCCC1` the Potency was “inactive”.
`Cc1ccc(-n2nc(C)c3c(C(=O)OCC(=O)N(C)C4CCS(=O)(=O)C4)cc(-c4ccccc4)nc32)cc1` (configuration not stated) was tested, and the Potency was “inactive”.
With `O=C(c1cccc(F)c1)N1CCCC(C(=O)N2CCN(c3ccccc3)CC2)C1` (configuration not stated) the Potency was “inactive”.
In the case of `Nc1cccc2c1C(=O)N(C(=O)c1ccc(Cl)c(S(=O)(=O)N3CCCCCC3)c1)C2=O`, the Potency is reported as “inactive”.
In the case of `Cc1c(-c2ccc(Cl)cc2)c(=O)oc2c(CN3CCCC3)c(O)ccc12`, the Potency is reported as “inactive”.
`COc1ccc(S(=O)(=O)NCc2ccco2)cc1C(=O)N1CCOCC1` was tested, and the Potency was “inactive”.
In the case of `CCCCn1c(=O)[nH]c2nc3cc(NC(C)=O)ccc3nc2c1=O`, the Potency is reported as “inactive”.
For `COc1ccc(CCn2c(=S)[nH]c3cc(C(=O)NCc4ccco4)ccc3c2=O)cc1OC`, the Potency was 28.2 µM (active).
For `COC(=O)c1ccc(NC(=O)c2cccc(C)c2)cc1`, the Potency was “inactive”.
For `O=S(=O)(c1cc(Cl)ccc1Cl)N1CCN(c2ccccn2)CC1`, the Potency was “inactive”.
In the case of `Oc1ccc(/C=C/c2ccc3cccc(O)c3n2)cc1Br`, the Potency is reported as “inactive”.
For `O=C(CN1C(=O)c2ccccc2C1=O)OCCOCCNC1=NS(=O)(=O)c2ccccc21`, the Potency was “inactive”.
With `CN1C(=O)c2cccc3c(S(=O)(=O)N(C)C)ccc1c23` the Potency was “inactive”.
In the case of `Cc1cc(O)nc2c1c(-c1ccccc1)nn2C`, the Potency is reported as “inactive”.
For `Cc1c2c(n3c(nc4ccccc43)c1C#N)N(CCN(C)C)CC2`, the Potency was “inactive”.
`O=C(NN/C=C1\C(=O)N(c2ccc(Cl)cn2)C(=O)c2ccccc21)c1ccncc1` was tested, and the Potency was “inactive”.
In the case of `C=CCSc1nc2c(N)ncnc2n1C1OC(CO)C(O)C1O` (configuration not stated), the Potency is reported as “inactive”.
`CC(C)OCCCN(C)C1CCN(S(=O)(=O)c2ccc(-c3cc(C(F)(F)F)no3)s2)CC1` was tested, and the Potency was “inactive”.
With `O=C(O)C1Sc2nc(O)sc2C2c3ccc(O)cc3OC(=O)C12` (configuration not stated) the Potency was “inactive”.
For `NC(=O)c1sc2nc(-c3ccccc3)ccc2c1N`, the Potency was “inactive”.
With `COc1ccc([N+](=O)[O-])c(OC)c1C(=O)NC(=O)Nc1c(F)cc(F)cc1F` the Potency was “inactive”.
With `CCN(CC(=O)Nc1ccccc1OC)C(=O)c1ccccc1Sc1ccccc1C#N` the Potency was “inactive”.
`C=CCn1nc([N+](=O)[O-])nc1Sc1cccc2cccnc12` was tested, and the Potency was 39.8 µM (active).
For `CC(C)(C)c1ccc(C(O)c2nc(-c3ccccc3Cl)c[nH]2)cc1` (configuration not stated), the Potency was 39.8 µM (active).
With `CCCCNc1c(-c2ccc(OC)c(SC(C)CC)c2)nc2cnccn12` (configuration not stated) the Potency was “inactive”.
For `Cc1ccc(NC(=O)CN(C)C(=O)COC(=O)c2nccnc2N)cc1`, the Potency was “inactive”.
In the case of `Cc1cn(-c2cc(C(=O)Nc3ccc(C)c(NC(=O)C(=O)c4c[nH]c5ccccc45)c3)cc(C(F)(F)F)c2)cn1`, the Potency is reported as 20 µM (active).
In the case of `CC[C@]12c3[nH]c4ccc(Cl)cc4c3CCN1C(=O)[C@@H](CC(=O)NC/C=C(\C)CCC=C(C)C)C[C@@H]2C(=O)N1CCN(C(=O)C2CC2)CC1`, the Potency is reported as 25.1 µM (active).
In the case of `Cc1nn(C)c(Sc2ccccn2)c1[N+](=O)[O-]`, the Potency is reported as “inactive”.
With `C=C1CC2(CC(c3ccccc3)OC(c3ccccc3)C2)OC1=O` (configuration not stated) the Potency was 39.8 µM (active).
For `CN(CC(=O)Nc1cccc(C#N)c1)Cc1ccc(Cl)cc1`, the Potency was “inactive”.
With `CC(C)N(CCNCc1nnc(-c2ccccc2)o1)C(C)C` the Potency was “inactive”.
`CC1(C)CC(=O)C2=C(C1)c1c(ccc3ccccc13)NC2c1ccc(OCC(=O)O)cc1` (configuration not stated) was tested, and the Potency was “inactive”.
`CCc1c(C)c2cc(Cl)c(O)c(CN3CCCC3)c2oc1=O` was tested, and the Potency was “inactive”.
For `COc1cc2cc(C(N)=O)c(N)nc2cc1OC`, the Potency was “inactive”.
In the case of `CCC(c1nnnn1Cc1ccco1)N(CCc1ccccc1)Cc1cc2cc(C)ccc2nc1O` (configuration not stated), the Potency is reported as 39.8 µM (active).
With `CC1(C)CC(NC(=O)c2sc3cc(Cl)ccc3c2Cl)CC(C)(C)N1` the Potency was “inactive”.
For `Cc1cccc(N2CCN(C(S)=Nc3ccc4nc(N5CCN(C)CC5)cc(C)c4c3)CC2C)c1` (configuration not stated), the Potency was 39.8 µM (active).
`CCn1c(=N)c(C(=O)NCc2cccnc2)cc2c(=O)n3cc(C)ccc3nc21` was tested, and the Potency was “inactive”.
For `Cc1ccc(S(=O)(=O)NN2C(=O)c3ccccc3NC2c2ccccc2)cc1` (configuration not stated), the Potency was 35.5 µM (active).
`CCOC(=O)C(=Cc1ccc(-n2ccnc2)cc1)C(=O)OCC` was tested, and the Potency was 25.1 µM (active).
`Nc1c(C(=O)Nc2ccccc2F)sc2nc(-c3ccco3)ccc12` was tested, and the Potency was “inactive”.
In the case of `CC(C)N1CC(C(=O)Nc2cccc([N+](=O)[O-])c2)CC1=O` (configuration not stated), the Potency is reported as “inactive”.
For `Cc1cc(C)n(-c2ccc(C(=O)Nc3ccc(C)c(S(=O)(=O)N4CCOCC4)c3)cc2)n1`, the Potency was 12.6 µM (active).
In the case of `COC(=O)Cc1c(C)c2c(O)cc(C)cc2oc1=O`, the Potency is reported as “inactive”.
For `CCc1ccc(N(C(=O)c2ccco2)C(C(=O)NC2CCCC2)c2ccncc2)cc1` (configuration not stated), the Potency was “inactive”.
With `CC(C)Cn1c([N+](=O)[O-])nc2c1c(=O)[nH]c(=O)n2C` the Potency was 29.9 µM (active).
In the case of `c1cc2c(cc1C1CCCCC1)c1c3n2CCCNC3CCC1` (configuration not stated), the Potency is reported as 39.8 µM (active).
